From PubChem BioAssay (NCI)
This is part of a sample that, as a whole, favours compounds with a hit. Of some 83,000 tested, about 20% had one in any assay.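 Results are percent growth after 48 hours of single-concentration exposure. 100 means growth as in untreated cells, lower positive values show inhibition; negative values down to -100 show cell death.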 Calls of active or inactive are those of the source. Rule for the calls: active = growth percent below 10; inactive = the rest.

tested on: LOX IMVI melanoma; assay: NCI-60 one-dose screen, 48 h (100 = growth as untreated, 0 = no growth, -100 = all killed); conditions: 10 µM unless noted

Row | SMILES | growth
1 | CC1=C[C@@H]2c3c(c(O)c(O)c4oc5cc(O)cc(O)c5c(=O)c34)[C@@H](c3cc(O)c(O)c4oc5cc(O)cc(O)c5c(=O)c34)[C@@H]2C(C)(C)C1 | -98.2% (active)
2 | Brc1c(-c2ccncc2)nc2n1CCS2 | 89.4% (inactive)
3 | CC(C)(C)c1ccc(OCCOC(=O)CBr)cc1 | 97.8% (inactive)
4 | NC(N)=Nc1ccc(/C=C2\C=Cc3ccccc32)cc1 | 40% (inactive)
5 | O=C(Cc1ccccc1[N+](=O)[O-])c1ccc2c(c1)OCO2 | 96.9% (inactive)
6 | N#Cc1c(N)nc(Nc2nc3ccccc3[nH]2)nc1-c1ccc(Cl)cc1 | 96.2% (inactive)
7 | Oc1ccc(CN(Cc2ccc(C(F)(F)F)cc2)Cc2ccc(O)c3ncccc23)c2cccnc12 | 18.7% (inactive)
8 | CCC(C)C1NC(=O)C(CC(C)C)NC(=O)C(C)NC(=O)C(C(C)C)NC(=O)C(CCCCN)NC(=O)C(CC(C)C)NC(=O)C(C(C)C)NC(=O)[C@H](C)NC(=O)C(C(C)CC)NC(=O)C(CCCN=C(N)N)NC(=O)C(CCCCN)NC(=O)C(CCCN=C(N)N)NC(=O)C(CCCCN)NC(=O)C([C@H](C)CC)NC(=O)C(CCCCN)NC1=O (stereo partly drawn) | 35.4% (inactive)
9 | COC(=O)c1ccc(C(=Nc2ccc(N(C)C(=O)CN3CCN(C)CC3)cc2)c2c(O)[nH]c3ccc(C(=O)OC)cc23)cc1 | 38.5% (inactive)
10 | O=C(C(=O)N1CCOCC1)c1ccc(O[C@H]2O[C@H](CO)[C@@H](O)[C@H](O)[C@@H]2O)cc1 | 102% (inactive)

tested on: SK-MEL-28 melanoma; assay: as above; conditions: 10 µM unless noted

Row | SMILES | growth
11 | NCCCOc1cc2ccccc2cc1C(=O)Nc1ccc(Cl)cc1OC(=O)c1cc2ccccc2cc1OCCCN | -89.3% (active)
12 | CCCCCCCCCCCCCCCCNC(=S)N/N=C/c1ccc(O)cc1O | 88.7% (inactive)
13 | CC1(C)N=C(N)N=C(N)N1c1cccc(CCCCOc2ccccc2)c1 | 39.3% (inactive)
14 | CCCC(C)c1cc(Cc2cc(Cl)cc(Cl)c2O)c(O)c(Cc2cc(Cl)cc(Cl)c2O)c1 (stereo not drawn) | 8.03% (active)
15 | Oc1ccc(Br)cc1/C=N/NC(=S)NC12CC3CC(CC(C3)C1)C2 | 51.2% (inactive)
16 | Cc1ccc([C@@H]2C[C@H](O)Cc3ccccc3N2)s1 | 116% (inactive)
17 | Cc1c(Cc2ccccc2)c(=O)oc2c(C)c(OCC(=O)n3nc(C#N)cc3N)ccc12 | 106% (inactive)
18 | N#CCc1ncc(-c2ccc(C(F)(F)F)cc2)c(NC2CCCCCC2)n1 | 65.8% [100 µM] (inactive)
19 | CCC1(CC)C(OC)NC(Br)=C(C#N)C1(C#N)C(N)=O (stereo not drawn) | 114% (inactive)
20 | CC1(C)Oc2cc3oc(=O)ccc3cc2C[C@@H]1OCCOS(=O)(=O)c1ccc(C#N)cc1 | 101% (inactive)
21 | CC(C)CCCCCOC(=O)c1ccccc1SSc1ccccc1C(=O)OCCCCCC(C)C | 114% (inactive)
22 | C=C(NC(=O)[C@H](C(C)C)N(C)c1cccc2[nH]ccc12)C(=O)OC | 104% (inactive)
23 | O=C(NC1CCN(Cc2ccccc2)CC1)c1cc(-c2cccnc2)nc2ccc(Cl)cc12 | 94.1% (inactive)
24 | Cc1c(CN(C)C)cc(C(C)C)cc1C(C)C | 107% (inactive)
25 | Nc1ccc(S(=O)(=O)c2ccc(NO)cc2)cc1 | 105% (inactive)
26 | CCOC(=O)C1=C(C(F)(F)F)NC(=S)NC1CN1C(=O)c2ccccc2C1=O (stereo not drawn) | 108% (inactive)
27 | CC(=O)NCCN | 108% (inactive)
28 | COc1ccc(Cn2cc3c(c2)-c2oncc2CC3)cc1OC | 50.3% (inactive)
29 | Cc1ccc(C(=O)Nc2ccc(CN3CCN(C)CC3)c(C(F)(F)F)c2)cc1C#Cc1cncc2ncccc12 | -90.4% (active)
30 | Cc1nc2c(nnn2-c2ccccc2)c2nc(-c3ccc(Cl)cc3)oc(=O)c12 | 102% (inactive)
31 | CC(=O)Nc1nc(C)c(C(=O)N/N=C/c2cccs2)s1 | 95.5% (inactive)
32 | CCCC(CCC)Oc1ccc(CCCC2=C(O)c3ccccc3C(=O)C2=O)cc1 | 59.2% (inactive)
33 | COc1ccc(-c2cc(C#N)c(NNC(C)=O)[nH]2)cc1 | 115% (inactive)
34 | CCCCCCCCCCCCCCCCCC(=O)Nc1ccc(O)cc1 | 103% (inactive)
35 | COc1ccc2c(N)ncc(C#Cc3cc(C(=O)Nc4ccc(CN5CCN(C)CC5)c(C(F)(F)F)c4)cnc3C)c2c1 | -80.2% (active)
36 | COC(=O)C1CC(=O)N(C(=O)Nc2ccc(Cl)cc2Cl)C1 (stereo not drawn) | 112% (inactive)
37 | COC(=O)CC(=O)C(=O)OC | 111% (inactive)
38 | COc1ccc(C2=NN(C(=O)c3cc(-c4ccc(C)cc4)nc4ccccc34)C(c3cc(-c4ccccc4)nn3-c3ccccc3)C2)cc1 (stereo not drawn) | 93.8% (inactive)
